PAX8 reporter: inhibitors of PAX8-driven TPO luciferase reporter, primary screen, RMG-I cells, single concentration; AID 652154, 2013; SteadyGlo, 24 h; inhibition, % at 12.6 µM; 360,000 compounds, 1.2% hits;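 active means mean replicate inhibition at least 60% with every replicate also reaching 60%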;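 further: luciferase light reporting Pax8 driven TPO promoter activity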
HIF-2a inh: HIF-2a reporter inhibitors, primary screen, luminescence, 786-0 RCC cells. inhibition, % at 18.8 µM. 786-0 RCC cells HIF-2a reporter, luciferase luminescence, overnight. AID 624352, 2012. 360,000 compounds, 0.72% hits;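 active means inhibition of the luminescence signal of 40% or more relative to plate controls, in a single-dose primary screen at 18.75 µM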
Shn3 3UTR inh: reduction of Shn3 3'UTR firefly luciferase signal, primary screen, Schnurri-3 inhibitor project, cell-based, Clone20 osteoblasts, set 2; Clone20 osteoblast Shn3 3'UTR firefly luciferase, 24 h; inhibition, % at 12.5 µM; 360,000 compounds, 0.52% hits;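 active means mean inhibition of at least 75% with every replicate also reaching 75%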
LMP1 NFkB inh: EBV LMP1-driven NF-kappaB luciferase reporter inhibitors, primary screen, cell-based, luminescence, single point; LMP1-induced NF-kappaB luciferase reporter cells; 350,000 compounds, 0.69% hits; inhibition, % at 12.5 µM; in the data active means inhibition above about 41%
TRPM1 prom inh: inhibitors of MITF-dependent TRPM1 promoter reporter, primary screen, cell-based, SK-MEL-5, single point, luciferase | inhibition, % at 12.5 µM | AID 488899, 2010 | SK-MEL-5 TRPM1 promoter luciferase, 24 h | 330,000 compounds, 0.83% hits;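 active means mean inhibition across replicates of 60% or more, whatever share of single replicates reaches that level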
Peg3 promoter: Peg3 promoter-driven luciferase inhibitors, primary screen, cell-based, HeLa, luciferase luminescence; HeLa PEG-Prom luciferase reporter, overnight; inhibition, % at 20 µM; 360,000 compounds, 1.7% hits;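 active means inhibition of at least 50% at 20 µM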
Numbers stand for hits; 0 = inactive; - = no result shown; ! = not confirmed by another sample. Only some compounds are listed: those with a hit (about 2.8% of all), similar ones and a draw of the others.

SMILES | PAX8 reporter | HIF-2a inh | Shn3 3UTR inh | LMP1 NFkB inh | TRPM1 prom inh | Peg3 promoter
Cc1ccc(-c2nn(-c3ccccc3)cc2NC(=O)CCl)cc1 | 0 | 0 | 0 | 0 | 0 | 105.1
O=C1C(Cl)=C(N2CCC(C(=O)O)CC2)C(=O)c2ccccc21 | - | 0 | 0 | 0 | 0 | 0
COc1ccc(NC(=O)c2cccc3c(-c4cnn(C)c4)coc23)cc1 | 0 | 0 | 0 | - | - | 0
C[C@H](O)C#Cc1cnc2c(c1)C(=O)N([C@H](C)CO)C[C@@H](C)[C@H](CN(C)Cc1ccc(-c3ccccc3)cc1)O2 | 0 | - | - | - | - | -
CCc1cc[n+](C2=C([O-])c3ccccc3C(=O)/C2=N\S(=O)(=O)c2cccs2)cc1 | 86.7 | 0 | 0 | 0 | 96.6 | 0
O=S(=O)(c1ccc(N=C2NN=C(c3cc(F)ccc3F)CS2)cc1)N1CCOCC1 | 90 | 0 | 0 | 0 | 0 | 0
Cn1c2ccccc2c(=O)c2ccc(C#Cc3ccc(N)cc3)cc21 | 0 | 0 | 0 | 0 | 0 | 0
CN1CCN(CCCNC(=O)c2ccc(/C=C3/Sc4ccccc4N(Cc4cccc(Cl)c4)C3=O)cc2)CC1 | 0 | 0 | 0 | 0 | 0 | 84
CN(C)CCC(c1ccccc1)c1ccccn1 (centres undefined) | 0 | 0 | 0 | 56! | 0 | 0
CC(C)C#Cc1ccc2c(c1)O[C@H](CN(C)C(=O)c1ccncc1)[C@@H](C)CN([C@H](C)CO)S2(=O)=O | 0 | - | - | - | - | -
COCC1CCCCN1C(=O)c1cc(COc2ccc3ncccc3c2)on1 (centres undefined) | 0 | 0 | 88.7 | 0 | 0 | 0
CCC(C)[C@@H](NC(=O)OC(C)(C)C)c1nnc(S(=O)(=O)Cc2cccc(C)c2)o1 (some centres undefined) | - | 0 | 98 | 0 | 71 | 108
C[C@H](CO)N1C[C@H](C)[C@@H](CN(C)Cc2ccncc2)OCCCC[C@H](C)Oc2ccc(NC(=O)C3CCCCC3)cc2C1=O | 0 | - | - | - | - | -
O=C(N[C@@H]1CC[C@@H](CCNS(=O)(=O)c2ccc(F)cc2)O[C@@H]1CO)C1CC1 | 0 | - | - | - | - | -
CCCNC(=O)C[C@@H]1CC[C@@H]2[C@H](COc3ccc(NC(=O)CCC)cc3C(=O)N2C)O1 | 0 | - | - | - | - | -
Cn1c2ccccc2c2cc([N+](=O)[O-])ccc21 | 0 | 0 | 0 | 0 | 0 | 0
Cc1cc(/C=N/NC(=O)c2cccc(N(C)C)c2)c(C)n1-c1cc(C(=O)O)cc(C(=O)O)c1 | 0 | 0 | 0 | 0 | 0 | 0
Cc1cccc(NC(=O)c2nc[nH]c2C(=O)NCCCCCCNC(=O)c2[nH]cnc2C(=O)Nc2cccc(C)c2)c1 | 0 | 0 | 0 | 0 | 0 | 0
O=C(c1ccc(F)cc1)N1CC(=O)N2[C@H](C1)[C@H](c1ccc(/C=C/c3ccccc3)cc1)[C@@H]2CO | 69 | - | - | - | - | -
Cc1ccc(S(=O)(=O)Nc2ccc3c(c2)C(=O)N([C@@H](C)CO)C[C@@H](C)[C@@H](CN(C)C(=O)Nc2ccc4c(c2)OCO4)OCCCC[C@@H](C)O3)cc1 | 0 | - | - | - | - | -
COc1cccc(C(=O)Nc2ccc3c(c2)OC[C@@H](C)N(CCc2ccccc2)C[C@@H](C)[C@H](OC)CN(C)C3=O)c1 | 68 | - | - | - | - | -
COc1ccc(N2CCCn3c2nc2c3c(=O)n(CCc3ccccc3)c(=O)n2C)cc1 | - | 0 | 0 | 0 | 0 | 52
C[C@]12CC[C@H]3[C@@H](CCC4=CC(=O)CC[C@@]43C)[C@@H]1CC[C@@H]2C(=O)CO | 0 | 0 | 0 | 66 | 0 | 0
O=C(Nc1ccccc1)Nc1ncc([N+](=O)[O-])s1 | 85 | 0 | 0 | 0 | 0 | 0
Cn1c(N)c(C(=O)CCl)c(=O)n(Cc2ccccc2)c1=O | 0 | 0 | 0 | 0 | 0 | 0
SMILES | PAX8 reporter | HIF-2a inh | Shn3 3UTR inh | LMP1 NFkB inh | TRPM1 prom inh | Peg3 promoter
c1cncc(-c2nc(NCc3ccc4c(c3)OCO4)c3ccccc3n2)c1 | 0 | 0 | 0 | 0 | 0 | 0
CN(C)CCCN(C(=O)c1ccc(S(=O)(=O)N2CCCC2)cc1)c1nc2ccc(Br)cc2s1 | 0 | 0 | 0 | 0 | 83 | 0
NC(N)=NCCCC(N)C(=O)CC(Cc1ccccc1)C(=O)O (centres undefined) | 0 | - | - | - | - | -
C[C@H]1CN([C@@H](C)CO)S(=O)(=O)c2ccc(/C=C/c3ccccc3)cc2O[C@H]1CN(C)C(=O)Nc1cc(F)ccc1F | 64 | - | - | - | - | -
CCc1ccc(/C=C2/SC(=S)N(CCC(=O)Nc3ccc(C(=O)O)cc3)C2=O)cc1 | - | 0 | 0 | 0 | 0 | 0
CCCCc1c(-c2ccccc2OC)ncn1Cc1ccc(C(C)(C)C)cc1 | 72 | - | - | - | - | -
C[C@H](CO)N1C[C@H](C)[C@H](CN(C)C(=O)c2cccc(F)c2)Oc2ncc(/C=C/c3ccccc3)cc2C1=O | 0 | - | - | - | - | -
O=S(=O)(c1ccccc1F)N1CC[C@@H]2[C@@H](CO)Nc3ccc(-c4ccccc4F)cc3[C@@H]21 | 0 | - | - | - | - | -
O=C1Cc2ccccc2Sc2ccc(O)cc21 | 0 | 0 | 0 | 0 | 0 | 0
CC(C)C[C@@H]1NC(=O)[C@H](Cc2ccccc2)N(C)C(=O)[C@H](C)NC(=O)c2ccccc2NC(=O)[C@H](Cc2ccc(O)cc2)N(C)C1=O | - | 0 | 0 | 0 | 0 | 51.9
C[C@H](CO)N1C[C@H](C)[C@@H](CN(C)C(=O)c2ccc3c(c2)OCO3)Oc2cc(/C=C/c3ccccc3)ccc2S1(=O)=O | 0 | 0 | 0 | 0 | - | 62
CC(C)NC(=O)Nc1ccc2c(c1)C(=O)N([C@H](C)CO)C[C@H](C)[C@@H](CN(C)S(=O)(=O)c1ccc(F)cc1)OCCCC[C@@H](C)O2 | 0 | - | - | - | - | -
CC(=NNC(=S)N1CCCCC1)c1cccc(C)n1 | 0 | 0 | 0 | 69 | 0 | 0
CCCSc1nc2cc(S(=O)(=O)N3CCOCC3)ccc2n1CC | 0 | 0 | 0 | 67 | 0 | 0
Cc1ccc(C(=O)N/N=C\c2cccc(OC(=O)c3cccc(F)c3)c2)cn1 | 0 | 0 | 0 | 0 | 0 | 0
CCCc1nc2ccc(NC(C)=O)cc2c(=O)n1Cc1ccc(Cl)cc1 | 67 | 0 | 0 | 0 | 0 | 0
COc1ccc(NC(=O)N2CC(=O)N3[C@H](C2)[C@@H](c2ccc(/C=C/c4ccccc4)cc2)[C@@H]3CO)cc1 | 0 | - | - | - | - | -
C[C@H](CO)N1C[C@H](C)[C@@H](CN(C)Cc2ccc(Cl)c(Cl)c2)Oc2ccc(NS(=O)(=O)c3ccccc3)cc2CC1=O | 83 | - | - | - | - | -
Cc1c(CC(=O)NCCCC(=O)O)c(=O)oc2cc3oc4c(c3cc12)CCCC4 | 0 | 0 | 0 | 0 | 0 | 0
COC(=O)C1=C(C(=O)c2ccccc2)C(c2ccccc2)n2nnnc2N1 (centres undefined) | 0 | 0 | 0 | 63.0 | 0 | 0

Assay outcomes as filed in PubChem.
